43 molecules from PubChem BioAssay AID2472 (National Center for Advancing Translational Sciences (NCATS), 2010) can be followed below.

SMILES strings stand for the structures. Several values for one entry are separate records, joined by “and”; a condition that tells them apart may be missing. Equal entries are not always repeated. Among all 290,000 compounds or so, about 2,000 (0.69%) were called active. Rule as the data show it: active = activity change below about -30%; inactive = the rest, inconclusive results apart. The sample as a whole holds a higher share of actives than the screen did. More than one record can exist for a structure, and the calls need not agree.
% is scaled to controls: 0 for no effect and ±100 for the full control effect.

The assay in a line: qHTS Assay for Inhibitors of Fructose-1,6-bisphosphate Aldolase from Giardia Lamblia: Coupling assay counterscreen. Conditions: coupling enzyme system counterscreen, AmpLite Red fluorescence; at 58.2 µM (top of the series). The method in brief: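 First, compound is pin-transferred into glyceraldehyde-3-phosphate coupling-enzyme reagent at 57.5 uM final and held 10 min at RT. Next, substrate, coupling system and AmpLite Red are added. After 20 min RT, fluorescence (525/598 nm) is read.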
Consider `CCOC(=O)c1c(C)[nH]c(C(=O)NCc2ccccc2OC)c1C`, for which the activity change, negative = inhibition is 6.66% (inactive).
The result for `Cc1ccc(OCC(=O)Nc2ccccc2Sc2ccc(Cl)cc2)c([N+](=O)[O-])n1` reads -30.3% (active); that for `CC1=C(C(N)=O)C(c2ccc(F)cc2)n2nc(CCCO)nc2N1` (stereo not drawn), -0.212% (inactive); that for `COc1ccc2cc1Oc1ccc(cc1)C[C@H]1c3cc(c(OC)cc3CCN1C)Oc1c(O)c(OC)cc3c1[C@H](C2)N(C)CC3`, 3.01% (inactive).
On to `C=CC1=C2C=C(C3CC3)N(C(CO)CO)C=C2C(=O)C(C)(OC(=O)c2ccco2)C1=O` (stereo not drawn), for which the activity change, negative = inhibition is -18.7% (inactive).
For `COc1ccc(Br)cc1C1C2C=CCC(C)C2C(=O)N1Cc1ccccc1` (stereo not drawn) the value was 4.05% (inactive); for `COc1cccc(CNC(=O)CCC2CCCN(Cc3ccc(OC(F)F)cc3)C2)c1` (stereo not drawn), 5.02% (inactive).
For `CCN1C(=O)c2cccc3c(N)ccc1c23` the value was -57.1% (active); for `CCCN1[C@H](C(=O)OC)C[C@@]2(O)[C@@H](O)[C@@H](O)[C@@H](O)C[C@@H]12`, -12.1% (inactive).
`CN1c2ccc([N+](=O)[O-])cc2C(C)(C)C12C=Cc1cc(C(=O)O)ccc1O2` (stereo not drawn): the activity change, negative = inhibition was 6.4% (inactive).
The result for `Oc1ccc(N=Cc2sc3ccccc3c2Cl)cc1` reads -45.3% (active); that for `Cc1cccc(NC(=S)NCc2ccc3[nH]c4c(c3c2)CCCC4)c1`, -0.782% (inactive); that for `O=C(NCc1ccccc1Cl)c1ccc2c(=O)n(CC3CCCO3)c(=S)[nH]c2c1` (stereo not drawn), 2.3% (inactive).
The result for `Cc1nn(-c2ccccc2)c(Cl)c1/C=C/C(=O)c1ccc(O)cc1` reads 6.85% (inactive); that for `Cc1oc2c(c1C(=O)N1CCOCC1)C(=O)c1ccccc1C2=O`, -40.8% (active); that for `C=C1C([C@@]2(C)C(OC(C)=O)CC(=O)O[C@@](C)(COC(C)=O)C2CC(=O)OC)C(OC=O)C(OC(=O)C(O)C(C)CC)[C@]2(C)C(c3ccoc3)CC(=O)C12O` (stereo partly drawn), -3.85% (inactive).
Take `c1ccc2c(Nc3ccncc3)nc(-c3ccc4c(c3)OCO4)nc2c1`: the activity change, negative = inhibition is -0.804% (inactive).
For `CCC(=O)Nc1ccc2nn(-c3ccc(F)cc3)nc2c1`, the activity change, negative = inhibition is 0.799% (inactive).
For `CCN(CC)c1ccc(/C=N/Nc2nc(C)cc(C)n2)c(O)c1` the value was -8.39% (inactive); for `CC1C(=O)C(C)C(c2ccc(O)cc2)NC1c1ccc(O)cc1` (stereo not drawn), -1.45% (inactive).
The result for `COc1cccc(-c2coc3cc4oc(=O)c(CC(=O)O)c(C)c4cc23)c1` reads 12.3% (inactive); that for `Cc1ccc(OCC(=O)NCCCNC(=O)c2cccnc2)cc1C`, -0.615% (inactive); that for `O=c1o[nH]c(-c2ccccc2)c1N=Nc1c(F)cccc1Cl`, 5.04% (inactive).
For `CN(C)C(=O)CSc1n[nH]c(-c2ccco2)n1` the value was -32.9% (active); for `COCCNC(=O)c1ccc(Cn2c(SCC(=O)NCC3CCCO3)nc3ccc(Br)cc3c2=O)cc1` (stereo not drawn), 0.29% (inactive); for `CC(C)(C)c1ccc(SCCc2ccncc2)cc1`, 1.38% (inactive).
For `Cc1cc2nc3c(=O)n(Cc4ccccc4)c(=O)[nH]c3nc2cc1N`, the activity change, negative = inhibition was -26.3% (inactive).
For `Cc1ccc2cc3cc(C(=O)N4CCCCCC4)oc3nc2c1` the value was -75.9% (active); for `CC(=O)N1CCc2c(sc(NC(=O)CCS(=O)(=O)c3ccccc3)c2C#N)C1`, 1.84% (inactive).
Take `CCCCC1=CC2=CC(=O)C(C)(OC(=O)CC)C(=O)C2=CN1CCCOC(C)C` (stereo not drawn): the activity change, negative = inhibition was -25% (inactive) and -18.1% (inactive).
For `COC(=O)CCCC1=CC2=CC(=O)C(C)(OC(=O)c3cccs3)C(=O)C2=CN1c1cccc(C#N)c1` (stereo not drawn) the value was -7% (inactive) and -4.26% (inactive).
For `Cc1cccc(C)c1NC(=O)CN1C(=O)C(C)Oc2ccccc21` (stereo not drawn) the value was 0.123% (inactive).
For `COC(=O)CCCC1=CC2=CC(=O)C(C)(OC(=O)c3cccs3)C(=O)C2=CN1CC(C)C` (stereo not drawn) the value was -16.4% (inactive) and -34.8% (active); for `COCCN1C=C2C(=O)C(C)(OC(=O)C3CCCC3)C(=O)C=C2C=C1c1ccsc1` (stereo not drawn), -33.6% (active) and -32.5% (active).
Regarding `CC(C)(C)c1cc(C(=O)N/N=C/c2ccc([N+](=O)[O-])s2)n[nH]1`, the activity change, negative = inhibition is 1.27% (inactive).
For `COc1ccc(CN2CCCC(N3CCc4ccccc4C3)C2)c(O)c1` (stereo not drawn) the value was 0.955% (inactive); for `CCc1ccccc1NC(=O)CN(C)C(=O)COc1ccc(C)nc1[N+](=O)[O-]`, -2.08% (inactive); for `COc1ccc(S(=O)(=O)Nc2c(C)n(C)n(-c3ccccc3)c2=O)cc1`, 0.385% (inactive).
For `COc1ccc2c(c1)N(C)/C(=C1/SC(=S)N(NC(C)=O)C1=O)S2` the value was -2.99% (inactive); for `COC1=C(N2CCOCC2)C(=O)c2ccccc2C1=O`, -31.1% (active); for `Oc1cc2c(cc1O)CN(C(=S)NCCc1ccc(Cl)cc1)CCC2`, -10.5% (inactive).
For `COc1cccc(OCc2cc(C(=O)N3CCN(C(=O)c4ccco4)CC3)no2)c1` the value was -0.102% (inactive).
As for `O=C(O)c1cc(S(=O)(=O)NC2CCCc3ccccc32)ccc1O` (stereo not drawn), the activity change, negative = inhibition is 20.1% (inactive).
